The values that follow come from PubChem BioAssay (NCI).

What all share (experiment): NCI-60 one-dose screen, 48 h (100 = growth as untreated, 0 = no growth, -100 = all killed)
Conditions in all cases: 10 µM unless noted

Test [1] concerns HCT-15 colon.
Test [2] deals with HT29 colon.
Test [3] deals with U251 CNS.
Test [4] concerns PC-3 prostate.
The subject of test [5] is SK-MEL-5 melanoma.
In test [6] the test system is UACC-62 melanoma.
The subject of test [7] is LOX IMVI melanoma.
Test [8] relates to SK-MEL-28 melanoma.
The subject of test [9] is SNB-19 CNS.

The panel holds about 83,000 compounds, 20% with a hit somewhere; the sample as a whole holds those more often.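 Single-concentration screen, 48 h exposure, 96-well plates. Endpoint: percent growth. Below 10 = active.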 Unmarked numbers belong to inactive results. The source made the active and inactive calls.

For `O=c1c2c3c(sc2nc(N/N=C/c2ccc(Br)cc2)n1Cc1ccccc1)CCCC3`, the growth is 78.1% in test [1]; 101% in test [2]; 70.3% in test [3]; 70.2% in test [4]; 87.2% in test [5]; 88.7% in test [6]. The growth in test [7] was 73%; in test [8], 120%.

For `COc1ccc(NC(=O)c2nc(-c3cc(OC)c(OC)c(OC)c3)n(-c3cccc4ccccc34)n2)cc1OC`, the growth in test [1] is 14.5%; in test [2], 30%; in test [9], 52.3%; in [3] it was 52.4%; in test [4], 39.8%; in test [5], 32.4%. Besides, the growth is 31% in [6], 25.2% in [7] and 55.4% in [8].

In the case of `Cc1ccc(Cc2cnc(NC(=O)c3ccc4noc(-c5ccccc5)c4c3)s2)cc1`, the growth in test [1] is 88.6%; in [2], 65.3%; in test [9], 92.2%; in test [3], 96.3%; in test [4] it was 75.2%; in [5], 94.9%. Besides, the values for the growth in test [6], in test [7] and in test [8] were 77%, 93.1% and 99%, respectively.

Turning to `CC(C)C(=O)Nc1n[nH]c2cc(-c3cccc(NS(=O)(=O)C4CC4)c3)ccc12`, the growth was 84.3% in test [1]; 76.2% in [2]; 89.7% in test [9]; 79.5% in test [3]; 64% in [4]; 24.5% in test [5]. Besides, the figures for the growth in [6], in test [7] and in test [8] were 54.4%, 64.6% and 78.4%, respectively.

As to `CC/C=C\C/C=C\C[C@H](O)C/C=C1/C(=O)C=C[C@@H]1C/C=C\CCCC(=O)O`, the growth is 48% in test [1]; 12.6% in test [2]; -27.9% (active) in [3]; 30.1% in test [4]; 20.7% in [5]; -43.4% (active) in [6]. Besides, the growth in test [7] is -10.1% (active); in test [8], 17.5%.

Turning to `O=C(CSc1nnc(-c2ccc(NC(=O)c3cccnc3)cc2)o1)Nc1cccc(Br)c1`, the growth was 90.6% in test [1]; 107% in [2]; 62.9% in test [9]; 68.7% in [3]; 82.8% in [4]; 92.9% in [5]. Besides, the growth is 104% in [6], 93.6% in test [7] and 110% in test [8].

Regarding `Cc1ccc2[nH]c(=O)c3c(c2c1)OC(N)=C(C#N)C31c2cc(Br)ccc2-c2ccc(Br)cc21`, the growth in test [1] is 45.4%; in [2] it was 39.7%; in test [9] it was 62.5%; in [3], 72.6%; in test [4], 48.3%; in [5] it was 56%. For the same compound, the growth was 49.5% in test [6], 63% in [7] and 66.8% in [8].

For the compound `Cn1c2c(c3ccc(Cl)c(Cl)c31)C(C#N)C1(CCNCC1)NC2=O` (stereo not given), the growth in [1] is 47.2%; in test [2], 9.42% (active); in test [9], 57.2%; in test [3] it was 47.7%; in test [4], 20.5%; in test [5] it was 59.6%. For the same compound, the results for the growth in [6] and in test [8] were -46.5% (active) and -81.4% (active), respectively.

With `O=[N+]([O-])c1ccc(OCCO)cc1`, the growth was 101% in test [1]; 108% in test [2]; 101% in test [9]; 104% in [3]; 87.2% in test [4]; 109% in [5]. Besides, the values for the growth in test [6] and in test [7] were 96.9% and 97.8%, respectively.

As for `Cc1cc(NCCCCNc2ccnc3cc(Cl)ccc23)nc(Nc2ccc(C(=O)N3CCCCC3)cc2)n1`, the growth was -31.6% (active) in test [1]; -25.4% (active) in test [2]; -36.3% (active) in test [3]; 12.2% in test [4]; -96.5% (active) in test [5]; -57.8% (active) in [6]. In addition, the growth is -78.3% (active) in [7] and -76.5% (active) in test [8].

As for `NC(=N\N=C/c1ccccc1[N+](=O)[O-])/C(N)=N\N=C/c1ccccc1[N+](=O)[O-]`, the growth in test [1] is 105%; in test [2], 103%; in test [9], 106%; in test [3] it was 108%; in test [4], 102%; in test [5], 105%. For the same compound, the growth is 104% in test [7] and 118% in test [8].

For the compound `N=C1C(c2nc(-c3ccc(Br)cc3)cs2)=C(O)CN1Cc1cccnc1`, the growth is 87.5% in test [1]; 65.4% in [2]; 75.9% in [9]; 56.7% in test [3]; -6.43% (active) in test [4]; 79.6% in test [5]. Also, the results for the growth in test [6], in test [7] and in [8] were 78.2%, 85.3% and 48.5%, respectively.

As for `Cn1c(I)c(C#C[Si](C)(C)C)c(=O)n(C(=O)c2ccccc2)c1=O`, the growth in test [1] was 6.55% (active); in [2], 1.95% (active); in test [3] it was 24.8%; in test [4], -56.8% (active); in test [5], 55.1%; in test [6], 69.9%. Besides, the growth in [7] is -90.4% (active); in test [8], -65.6% (active).
